# Laboratory results published in publication PMC4336329 (PLoS ONE, 2015).
# The campaign covered roughly 310,000 compounds. About 14,000 (4.5%) showed an effect of 50% or more. Effects have a minus sign here. For the sample, strong results were picked, then their nearest neighbours and some compounds at random.
# Biological target: human ether-à-go-go-related gene (hERG) potassium channel (human, UniProt Q12809)
# Test: primary screen, population patch clamp on CHO cells stably expressing hERG; higher = less effect of the substance
# 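Note: peak tail current of the secondary pulse compared with the same well before compound.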
# Chain of human ether-à-go-go-related gene (hERG) potassium channel (Q12809 whole entry, looked up): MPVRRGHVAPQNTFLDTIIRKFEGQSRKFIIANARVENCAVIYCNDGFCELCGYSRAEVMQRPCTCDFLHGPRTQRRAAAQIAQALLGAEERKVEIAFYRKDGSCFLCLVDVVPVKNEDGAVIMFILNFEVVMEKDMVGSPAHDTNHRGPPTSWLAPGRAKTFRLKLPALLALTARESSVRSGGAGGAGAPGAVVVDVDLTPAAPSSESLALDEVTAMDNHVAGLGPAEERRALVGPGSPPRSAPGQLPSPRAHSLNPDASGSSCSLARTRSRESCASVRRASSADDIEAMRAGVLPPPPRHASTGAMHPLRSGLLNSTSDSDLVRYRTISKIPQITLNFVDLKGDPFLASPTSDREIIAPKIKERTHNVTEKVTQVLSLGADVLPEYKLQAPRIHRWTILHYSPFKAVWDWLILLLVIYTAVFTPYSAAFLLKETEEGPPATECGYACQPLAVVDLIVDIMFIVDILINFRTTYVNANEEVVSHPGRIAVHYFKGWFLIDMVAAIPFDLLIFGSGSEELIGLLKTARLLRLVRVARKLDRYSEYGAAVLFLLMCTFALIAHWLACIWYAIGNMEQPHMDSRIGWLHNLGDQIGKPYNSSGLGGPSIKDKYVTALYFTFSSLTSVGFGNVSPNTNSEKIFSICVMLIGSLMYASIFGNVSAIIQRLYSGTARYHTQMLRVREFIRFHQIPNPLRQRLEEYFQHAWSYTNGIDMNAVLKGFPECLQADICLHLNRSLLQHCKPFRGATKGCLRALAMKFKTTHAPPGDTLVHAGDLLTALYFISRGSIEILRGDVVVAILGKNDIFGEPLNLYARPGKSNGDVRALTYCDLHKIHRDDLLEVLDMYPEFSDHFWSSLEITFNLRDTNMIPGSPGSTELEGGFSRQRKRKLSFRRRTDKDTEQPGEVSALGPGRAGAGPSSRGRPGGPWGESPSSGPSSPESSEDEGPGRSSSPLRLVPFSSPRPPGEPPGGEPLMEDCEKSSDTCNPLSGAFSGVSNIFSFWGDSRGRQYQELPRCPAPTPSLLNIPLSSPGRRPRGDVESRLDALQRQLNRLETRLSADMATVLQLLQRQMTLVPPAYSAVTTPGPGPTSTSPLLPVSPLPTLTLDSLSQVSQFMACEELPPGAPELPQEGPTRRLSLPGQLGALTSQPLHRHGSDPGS
row,SMILES,"hERG current change (%, negative = inhibition) at 10uM [%]"
1,Cc1ccc(NC(=O)CN(C)C(=O)C(Sc2ccccc2)c2ccccc2)cc1 (stereo not shown),2.05
2,O=C1COc2ccc(-c3n[nH]c(=O)c4ccccc34)cc2N1,-2.91
3,Cc1cccc(C)c1NC(=O)C(NC=O)c1ccc(N(C)C)cc1 (stereo not shown),-11.1
4,Cl.N=c1sccn1CC(=O)NCCc1ccc(Cl)cc1,-26.3
5,Cc1ccc2[nH]c3c(c2c1)CN(C(=O)CN1CCN(C(=O)c2ccco2)CC1)CC3,-5.97
6,COc1ccc(CN(C)C2CCN(C)CC2)cc1OC,21.8
7,Cc1ccc([N+](=O)[O-])c(OCCN2CCc3ccccc3C2)c1.O=C(O)C(=O)O,-23.3
8,CCN1CCN(c2ccc([N+](=O)[O-])cc2C=C2C(=O)NC(=O)NC2=O)CC1,-66.3
9,O=C(Cc1csc(NC(=O)c2ccc(F)cc2)n1)NO,-3.56
10,O=C(c1ccc(Cl)cc1)C1CCCN(C(=O)c2csnn2)C1 (stereo not shown),0.734
11,COc1cnn(-c2ccc([N+](=O)[O-])cc2)c(=O)c1Cl,-2.52
12,CCOC(=O)N1CCN(CC(O)COCc2ccccc2)CC1.Cl (stereo not shown),-4.06
13,COc1cccc(C(=O)Nc2ccc(N3CCN(C(=O)c4cccs4)CC3)cc2)c1,-19.7
14,O=C1c2ccccc2C(=O)N1CCc1csc(-c2cccc(F)c2)n1,-22.5
15,CN(C)S(=O)(=O)Nc1ccccn1,16.5
16,O=C(NCCc1ccc(Cl)cc1)c1cccs1,-3.58
17,CC(C)CCNC(=O)C1CCC(=O)N1CCc1ccccc1 (stereo not shown),9.14
18,CSc1ccc(CNC(=O)C(C)n2nc(C)c3c(C)n(-c4ccccc4)nc3c2=O)cc1 (stereo not shown),-38.2
19,CC(NC(=O)Cc1ccccc1)c1nc2ccccc2[nH]1 (stereo not shown),5.94
20,CC(C)CC(NC(=O)CCCNC(=O)CCC(=O)OC1O[C@H]2OC3(C)CC[C@H]4[C@H](C)CCC(C1C)C24OO3)C(=O)O (stereo partly shown),1.34
21,Nc1ccc2ncccc2c1N,6.47
22,O=C(CCCC(=O)N1CCN(c2ccccc2F)CC1)c1ccccc1,-10.7

row,SMILES,"hERG current change (%, negative = inhibition) at 10uM [%]"
1,CSc1ccccc1NC(=O)COC(=O)Cn1cc(C(F)(F)F)ccc1=O,4.23
2,Cc1cc2nnc(SC3CCCCN(C(=O)c4ccc(F)cc4)C3=O)n2c2ccccc12 (stereo not shown),-13.2
3,O=C(O)C(=O)O.c1ccc(COc2ccc(OCCCNC3CCCC3)cc2)cc1,-57.1
4,O=C(/C=C/c1ccc(Cl)cc1)NC(=S)NN1CCCCC1c1cccnc1 (stereo not shown),-67
5,O=C(COc1ccc([N+](=O)[O-])cc1)Nc1ccc(N2CCCC2)cc1,12.1
6,S=c1[nH]nc(-c2ccc(Cl)cc2)n1/N=C/C=C/c1ccco1,15.3
7,COc1ccc(/C=N/Nc2cc(N(C)C)nc(N(C)C)n2)cc1,-28.5
8,CN(C(=S)Nc1ccc(Oc2ccccc2)cc1)c1ccc(O)cc1,-6.93
9,Cn1c(=O)c2[nH]c(-c3ccc(S(=O)(=O)O)cc3)nc2n(C)c1=O.O,10.2
10,CCCCC(=O)Nc1cccc(NC(=S)NC(=O)C(C)C)c1,3.44
11,CCNC(=O)CCn1nc(-c2ccc(Cl)cc2)c2ccccc2c1=O,-29
12,Nc1nc(Sc2c([N+](=O)[O-])cc(C(F)(F)F)cc2[N+](=O)[O-])n[nH]1,3.04
13,COc1ccc(S(=O)(=O)Cc2ccc(C(=O)N3CCN(Cc4ccccc4)CC3)o2)cc1,-33.1
14,CCOC(=O)c1cnc2c(OC)cccc2c1NCc1cccnc1,-72.2
15,CCn1c(SCC(=O)N2CCN(c3ccc(Cl)cc3)CC2)nc2ccccc2c1=O,8.79
16,O=C(c1ccc(OC2CCN(Cc3ccccc3C(F)(F)F)CC2)cc1)N1CCCCC1,2.01
17,Cc1cccc(-c2ncc(CN3CCN(CCC(C)C)C(CCO)C3)cn2)c1 (stereo not shown),-45
18,Cc1ccc(SCCCCN2CCOCC2)cc1.Cl,-24.6
19,COC(=O)[C@H](CCSC)NC(=O)Nc1ccc(C)cc1,11.6
20,Cc1ccc(NC(=O)C2(C)Cc3ccccc3C(=O)O2)cc1 (stereo not shown),-5.03
21,N#Cc1cc2c(=O)n3ccccc3nc2n(-c2ccc(Cl)cc2)c1=O,5.19
22,O=C(NCC(c1ccco1)N1CCCC1)c1ccc(Cl)cc1 (stereo not shown),-22.8

row,SMILES,"hERG current change (%, negative = inhibition) at 10uM [%]"
1,Cc1cc(C)cc(NC(=O)C(OC(=O)c2cc[n+]([O-])cc2)c2ccccc2)c1 (stereo not shown),-74
2,O=C(O)c1cc(-n2[nH]c(=O)c3ccccc3c2=O)ccc1Cl,21.3
3,COc1cc(OC)cc(C(=O)N[C@H](C(=O)NCc2ccccc2)C(C)C)c1,7.08
4,COC(=O)c1[nH]c2ccc(C)cc2c1NC(=O)CN1CCN(c2ccc(F)cc2)CC1,-1.02
5,Cc1ccc(-n2c(SCC(=O)Nc3nccs3)nc3c(c2=O)SCC3)cc1,0.0407
6,CCOC(=O)c1c(CN2CCCCC2)n(C)c2cc(Br)c(O)cc12,-68.2
7,COc1ccc(-n2ncc3c2CC(C)(C)CC3NC(=O)c2ccc(OC)o2)cc1 (stereo not shown),-50.2
8,CNc1nc(Sc2ccc(C)cc2)cc(C(F)(F)F)n1,15.5
9,O=C(Nc1ccc(C(=O)N2CCN(c3ccccn3)CC2)cc1)c1ccc(Br)o1,-66.7
10,COc1ccc(Cn2nnnc2C(c2cc3ccc(OC)cc3[nH]c2=O)N2CCCCCC2)cc1 (stereo not shown),-13.6
11,COc1ccc(NC(=O)[C@@H]2CCCN2C(=O)c2cccs2)cc1S(=O)(=O)N1CCCCC1,-6.06
12,Cc1ccc(-c2nc(CNC(=O)c3ccco3)cs2)cc1,-13.6
13,Cc1cc(C)nc(Nc2nc(C)c3cc4c(cc3n2)OCO4)n1,-3.78
14,CCNC(=S)NC1CC2CCCC(C1)N2CCc1ccccc1 (stereo not shown),-48.7
15,O=C(N/C(=C/c1ccccc1)C(=O)N1CCOCC1)c1ccc([N+](=O)[O-])cc1,-64.2
16,CCOc1c2ccc(C(=O)NCCCCc3ccccc3)cc2nn1C,-14.5
17,Cc1ccccc1NC(=O)Cn1c(C)nc2ccc(N)cc2c1=O,7.11
18,O=C(C[n+]1cccc(NC(=O)c2ccccc2)c1)c1ccc(NC(=O)c2ccccc2)cc1.[Br-],1.37
19,Cl.OCCNc1nc(Nc2ccc(O)cc2)nc2ccccc12,-28.6
20,Cc1ccccc1-n1cnnc1SCC(=O)N1CCN(c2ccccc2)CC1,-57.7
21,CCCCOc1ccc(C(=O)N2CCC(C)CC2)cc1,-9.48
22,CCOC(=O)c1[nH]c(C)c(C(=O)OCCOc2cccc(C)c2)c1C,5.99

row,SMILES,"hERG current change (%, negative = inhibition) at 10uM [%]"
1,Cc1ccc(CN2CCN(C(=O)c3ccco3)CC2)cc1,-13.5
2,O=C(NCCC1=CCCCC1)c1cc(COc2ccc(F)cc2Cl)on1,10.4
3,Cc1cc(C)c2nc(N3CCC(C(=O)NCc4cccnc4)CC3)sc2c1,-79
4,CCc1ccccc1NC1=NCC(=O)N1Cc1ccccc1,4.53
5,COCC(=O)N1CCC(Oc2ccc(C(=O)N(C)CCCC3CCCC3)cc2)CC1,-26.9
6,Cc1ccc(-n2ncc3c2CC(C)(C)CC3NC(=O)c2cc[n+]([O-])cc2)cc1 (stereo not shown),-75.4
7,O=C(Nc1ccc(N2CCN(C(=O)C3CC3)CC2)cc1)c1cccs1,2.17
8,CCN(CC(=O)Nc1c(F)cccc1F)C(=O)CCCNC(=O)c1ccc(Cl)cc1,-7.06
9,CCn1c(SCC(=O)Nc2cc(C)on2)nnc1-c1ccc(S(=O)(=O)N2CCCC2)cc1,-1.7
10,CC1CCCCC1NC(=O)CC1Oc2ccccc2NC1=O (stereo not shown),0.244
11,COc1ccc(C2CC(c3cccs3)=NN2C(=O)CSc2nc(=O)n3ccc(C)cc3n2)cc1 (stereo not shown),-65.4
12,COc1ccc(CNC(=O)CN(C)Cc2ccc(C(C)(C)C)cc2)cc1.O=C(O)C(=O)O,-4.44
13,CCOC(=O)c1ccc(NC(=S)N(CCCN2CCN(C)CC2)Cc2cccs2)cc1,-65.4
14,COc1ccc(CN2CCC(C(=O)c3ccc(F)cc3)CC2)cc1,-78.4
15,CCN(C(=O)c1cccs1)c1nc(-c2ccc(OC)cc2)cs1,23.1
16,CCOC(=O)c1ccc(S(=O)(=O)N2CCN(c3ccccn3)CC2)cc1,8.95
17,Oc1ccccc1C1=NN(c2ccccc2)C(c2ccc(F)cc2)C1 (stereo not shown),9.68
18,CCOC(=O)Nc1ccc2nc(N3CCCCCC3)sc2c1,-50.6
19,Cc1onc(-c2ccccc2)c1C(=O)Nc1sc2c(c1C(N)=O)CCC2,6.44
